Screening results: PubChem BioAssay, Broad Institute
An excerpt weighted towards active compounds, which were near 0.47% of everything screened.
FadD28 binding: blocks FadD28 binding to the bisubstrate probe; inhibition, % at 12.5 µM; fluorescence polarization; actives 0.22% (n = 360,000); AID 588549; in the data active means inhibition above about 8.5%, passing the limit was not always enough
BioA inh: blocks M. tuberculosis BioA enzyme activity; purified M. tuberculosis BioA enzyme, plate reader; inhibition, % at 9.99 µM; actives 0.096% (n = 360,000); in the data active means inhibition above about 40%
TcdB GH inh: TcdB glycohydrolase inhibition; TcdB glycohydrolase enzymatic assay, plate reader; inhibition, % at 9.99 µM; actives 0.24% (n = 350,000); AID 652162; in the data active means inhibition above about 10%
Yp Topo-I inh: blocks Yersinia pestis topoisomerase I activity | Y. pestis Topo-I cleavage product accumulation, plate reader | activity, % at 10 µM | actives 0.064% (n = 360,000) | AID 504884; in the data active means activity above about 50%, passing the limit was not always enough
Of the large screens only hits and unclear results are named; the others gave an inactive call.

COc1ccc(NC(=O)Nc2ccc3c(c2)CC(=O)N([C@@H](C)CO)C[C@H](C)[C@@H](CN(C)Cc2ccc(-c4ccccc4)cc2)O3)cc1	none (no result: FadD28 binding, Yp Topo-I inh)
Cc1c(C(=O)N2CCC(C)CC2)oc2ccc(S(=O)(=O)N3CCC4(CC3)OCCO4)cc12	none
O=C(O)C[C@H]1c2ccccc2S(=O)(=O)N1C1CCCCC1	none
Cc1ccc(NC(=O)/C(=C\c2cccs2)NC(=O)c2ccccc2)cc1	none (no result: BioA inh, TcdB GH inh)
Oc1ccccc1Cl	none
COc1ccccc1NCC(=O)c1ccc(Cl)cc1	Yp Topo-I inh 98 (no result: BioA inh)
Nc1ccc(C(=O)c2ccc3c(c2)OCCO3)cc1N	TcdB GH inh 14
Nc1ccc(-c2nc3cc(N)ccc3o2)cc1	none
C=CC[C@H](CC(=O)N(CCO)Cc1ccccc1)C(=O)NC[C@@H](OC(=O)[C@@H](CC=C)Cc1ccc(F)cc1)c1ccccc1	none
CNC(=O)C[C@H]1CC[C@@H]2[C@H](COc3ccc(NC(=O)Nc4ccc(C)cc4)cc3C(=O)N2C)O1	TcdB GH inh 11 (no result: FadD28 binding, Yp Topo-I inh)
COc1ccc(Cl)cc1NC(=S)NC1CCCC1	TcdB GH inh 15
O=C(O)c1ccc(NS(=O)(=O)c2ccc3c(c2)C2C=CCC2C(c2ccccc2F)N3)cc1 (configuration not stated)	FadD28 binding 43 (no result: BioA inh)
COc1ccc(C(=O)N/N=C\c2ccoc2)cc1	none
O=C(CC(=O)Nc1nc(C23CC4CC(CC(C4)C2)C3)cs1)NCCO	none
COc1cc2nncc(SC)c2cc1OC	TcdB GH inh 11
Cc1cccc(NC(=O)CN2C(=O)S/C(=C\c3ccccn3)C2=O)c1	none (no result: BioA inh)
O=C(O)c1cccnc1SCc1ccccc1Cl	TcdB GH inh 11
COc1ccccc1-c1cn[nH]c1-c1ccc(O)cc1O	TcdB GH inh 14
C[C@H](CO)N1C[C@H](C)[C@H](CN(C)S(=O)(=O)c2cccs2)Oc2ccc(NC(=O)Nc3ccc(C(F)(F)F)cc3)cc2C1=O	none (no result: FadD28 binding, TcdB GH inh, Yp Topo-I inh)
COc1ccc(NS(=O)(=O)c2cc(NC(=O)/C=C/c3cccs3)ccc2N2CCOCC2)cc1	none (no result: BioA inh)
CC(=O)c1cccc(NC(=O)NC2CCCCCCC2)c1	FadD28 binding 15
CC(C)(C)c1ccc(NC(=O)Nc2ccc(OCC(=O)N3CCOCC3)cc2)cc1	FadD28 binding 25 (no result: BioA inh)
Cc1ccc(-c2csc(NS(=O)(=O)c3cccc(F)c3)n2)o1	FadD28 binding 16
CCOC(=O)c1c(-c2ccc(C)s2)csc1NC(=O)c1cccs1	FadD28 binding 17 (no result: TcdB GH inh)
COc1cc(NCc2ccccc2O)c2ncccc2c1	FadD28 binding 12
CN(C)CCNC(=O)c1cc2c(s1)-c1ccc(Cl)cc1SC2	TcdB GH inh 12
CC(/C=C1\SC(=S)N(NS(=O)(=O)c2ccc(C)cc2)C1=O)=C\c1ccccc1	FadD28 binding 11.2
Cc1ccc(-c2ccc3c(c2)O[C@@H](CN(C)C(=O)NC(C)C)[C@H](C)CN([C@@H](C)CO)S3(=O)=O)cc1	none (no result: FadD28 binding, Yp Topo-I inh)
O=C(C1CCC1)N1CCN(c2ccc(Cl)cc2)CC1	none
CNC(=O)C[C@@H]1CC[C@@H]2[C@H](COc3ccc(NC(=O)c4ccc(OC)cc4)cc3C(=O)N2C)O1	none (no result: FadD28 binding, Yp Topo-I inh)
C[C@H](CO)N1C[C@H](C)[C@@H](CN(C)S(=O)(=O)c2cccs2)Oc2ccc(NC(=O)Nc3ccc(C(F)(F)F)cc3)cc2C1=O	FadD28 binding 27
Cc1cc(Cl)ccc1OCC(=O)Nc1ccccc1N1CCOCC1	Yp Topo-I inh 53 (no result: TcdB GH inh)
Nc1ccc(N=Nc2ccc(O)cc2)c(N)n1	TcdB GH inh 20 (no result: BioA inh)
CC1CCC/C(=C\c2ccc(O)cc2)C1=O (configuration not stated)	TcdB GH inh 37
Oc1ccc(-c2nc3cnccn3c2Nc2ccc3c(c2)OCCO3)cc1	TcdB GH inh 20.2
O=C(COC(=O)CNS(=O)(=O)c1ccc2ccccc2c1)Nc1ccc2c(c1)OCO2	none (no result: BioA inh)
O=C(CN1C(=O)S/C(=C\c2cc(Cl)c(O)c(Cl)c2)C1=O)Nc1ccccc1	FadD28 binding 76
COc1ccc(C(=O)/C=C/c2ccc(O)cc2)cc1	none
CCOc1ccc(-n2cc(C(=O)Nc3ccc(Cl)cn3)c3cc(OC)c(OC)cc3c2=O)cc1	none (no result: TcdB GH inh)
S=C(NCCc1ccccc1)NC1CC1	none
Cc1cc(O)c(C=O)c2c1C(=O)Oc1c(CO)c(O)c3c(c1O2)C(O)OC3=O (configuration not stated)	FadD28 binding 18 (no result: TcdB GH inh)
O=[N+]([O-])c1ccc(N=Nc2ccc(O)cc2O)cc1	none (no result: TcdB GH inh)
COc1ccc(-n2nnnc2SCC(=O)c2ccc(O)c(O)c2)cc1	FadD28 binding 12 (no result: TcdB GH inh)
CNC(=O)C(=O)NCC1OCCN1S(=O)(=O)c1ccc(C)cc1 (configuration not stated)	none
CC(=O)OCCCCCCCCCCC[N+]1(C)CCCCC1	none (no result: BioA inh)
COc1ccc(C2CC(=O)Oc3c(C(C)C)ccc(C)c32)cc1 (configuration not stated)	FadD28 binding 8.8
COc1cc(/C=N/NC(=O)c2nnn(-c3nonc3N)c2C(C)C)ccc1O	TcdB GH inh 13
O=C(COc1coc(CN2CCc3ccccc3C2)cc1=O)Nc1ccc(F)cc1	none
COc1cc(NC(=O)c2ccc3c(SCC(=O)O)c4c(nc3c2)CCCC4)cc(OC)c1OC	none (no result: BioA inh)
COc1ccc(C(=O)Nc2ccc3c(c2)C(=O)N(C)[C@@H]2CC[C@H](CC(=O)NCC4CC4)O[C@H]2CO3)cc1	TcdB GH inh 16 (no result: FadD28 binding, Yp Topo-I inh)
COc1ccc(S(=O)(=O)N2CCOCC2)cc1NC(=O)COC(=O)c1[nH]c(C)c(C(C)=O)c1C	TcdB GH inh 13
CC(C)N1CC2=C(OC(N)=C(C#N)C2c2cccnc2)/C(=C/c2cccnc2)C1 (configuration not stated)	BioA inh 43 (no result: TcdB GH inh)
Nc1ccc(-c2nc3ccc(N)cc3o2)cc1	TcdB GH inh 10.6
COc1cccc(C(=O)Nc2cc(S(=O)(=O)N3CCOCC3)ccc2N2CCOCC2)c1	none
O=C(COc1ccc(Br)cc1)Nc1ccccc1N1CCCC1	none (no result: BioA inh)
CCc1ccccc1NC(=O)CN1CCN(CC(=O)NCc2ccc(Cl)cc2)CC1	TcdB GH inh 14
COc1cc(/C=C2\SC(=S)N(NC(=O)c3ccc(O)c(OC)c3)C2=O)ccc1O	FadD28 binding 16
Cc1ccc(C(=O)N/N=C/c2ccoc2)cc1C	BioA inh 49
Cc1cc(NC(=O)CCCN2C(=O)c3cccc4cccc(c34)C2=O)no1	TcdB GH inh 11 (no result: BioA inh)
COc1ccc(/C=C2/SC(=S)N(NS(=O)(=O)c3ccccc3)C2=O)cc1	none
COc1ccc2nc(Cl)c(C=O)c(N3CCOCC3)c2c1	none
CCC(=O)c1ccc2c(c1)OCCO2	none (no result: BioA inh)
COCC(=O)NCc1ccc2c(c1)cc(C)n2C	none (no result: BioA inh)
C/C(=N\NC(=O)c1ccccc1O)c1c(O)n(C2CCCCC2)c(=O)[nH]c1=O	FadD28 binding 11.6
OCC[C@H]1C[C@H](O)[C@@H](O)[C@@]2(Cc3ccccc3CO2)O1	TcdB GH inh 14
COc1cc(/C=C2\SC(=S)N(NC(=O)c3cccc(O)c3)C2=O)ccc1O	FadD28 binding 13
O=[N+]([O-])c1cc(Br)ccc1NS(=O)(=O)c1ccccc1	TcdB GH inh 19
COc1ccc(S(=O)(=O)N2CCCCN3[C@H](C2)[C@@H](c2ccc(C#CCC(C)C)cc2)[C@@H]3CO)cc1	none (no result: FadD28 binding, TcdB GH inh, Yp Topo-I inh)
Cc1cc(C)cc(Nc2c3c(nc4ncnn24)CCC3)c1	none (no result: BioA inh)
CCn1c(SCC(=O)N2CCCc3ccccc32)nc2cccnc21	none (no result: TcdB GH inh)
O=C(Nc1cccc(Oc2ccc(C(=O)O)c(C(=O)O)c2)c1)c1ccc(-c2ccccc2)cc1	FadD28 binding 29
Cc1cccc(NC(=S)NC2CCCC2)c1	none (no result: BioA inh, TcdB GH inh)
